Compounds with a hit are over-represented: about 21% of the library has one in this group of screens.
NS1 function inh: qHTS Assay for Inhibitors of Influenza NS1 Protein Function | AID 2326, 2010 | hit rate 0.4% among 270,000 | Potency, µM (titrated, usually from 46.1 µM); calls by dose curve; note: actives are rising curves; nearly all actives have a fitted effect of over 50% in size
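Recovery from NS1-induced slow growth read by OD600 in budding yeast switched to galactose assay medium (pH 6.0, -URA) at 1:100 dilution. Compound 23 nl per well; the matching strain lacking NS1 serves as control.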
Shiga toxin inh: A qHTS for Small Molecule Inhibitors of Shiga Toxin. Vero cells, Shiga toxin protein synthesis inhibition reporter. inhibition, % at 38.7 µM. hit rate 9.2% among 290,000; in the data active = inhibition mostly above about 28%, no sharp cut-off; inactive = mostly below about 43%
Pf growth 96h: Primary qHTS for delayed death inhibitors of the malarial parasite plastid, 96 hour incubation. P. falciparum luciferase reporter growth, 96 h. Potency, µM (top dose mostly 28.7 µM), usual class: inhibitors. hit rate 6.9% among 320,000. AID 504834, 2011
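Infected RBCs, 2% Hct / 0.05% parasitemia final; luciferase-reporter P. falciparum; cpd 96 h, 37 C, 5% CO2; luciferase detection reagent; luminescence.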
Pf growth 48h: Primary qHTS for delayed death inhibitors of the malarial parasite plastid, 48 hour incubation; P. falciparum luciferase growth in erythrocytes, 48 h; Potency, µM (titrated, usually from 28.7 µM), usual class: inhibitors; hit rate 5.9% among 310,000; AID 504832, 2011
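Compounds are pin-transferred into medium, infected erythrocytes (2% hematocrit, 0.1% parasitemia final) are added, and plates sit one parasite generation at 37 C in 5% CO2. Detection reagent is then added and luminescence measured.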
CHX counter: Cycloheximide Counterscreen for Small Molecule Inhibitors of Shiga Toxin; cell reporter, cycloheximide protein synthesis inhibition counterscreen; max response, %; hit rate 12% among 300,000; AID 2314, 2010; in the data active = max response mostly above about 13%, no sharp cut-off; inactive = mostly below about 14%; note: read at 38.3 µM for the half of the compounds with a filed dose
Hits are given with their value; – = inactive; ? = inconclusive; · = no result given. Unless noted, calls come from the whole dose curve; as a rule, active = well fitted inhibition curve with a large enough effect; inconclusive = small, poorly fitted or top-dose-only effect, or another doubt; inactive = no such curve, though single readings can be large or run the other way.

SMILES	NS1 function inh	Shiga toxin inh	Pf growth 96h	Pf growth 48h	CHX counter
CCc1nc(C)cc2c1sc1ccccc12	–	–	–	–	19
C=CCNC(=O)C1CC(=O)N(c2ccc(OCc3ccc(F)cc3)cc2)C1 (configuration not stated)	–	72.0	11.7µM	–	47.5
COc1ccc(C2CC(c3ccc4ccccc4c3)=NN2C(=O)COC(=O)C2CCC(=O)N2)cc1 (configuration not stated)	·	127	–	–	47
Cn1c(N)c(C(=O)COC(=O)CSc2ccccc2)c(=O)n(C)c1=O	–	–	–	–	16
Cn1cnc2c1c(=O)[nH]c(=O)n2C	–	–	–	–	–
CN(C)/C=N/c1sc2c(c1C(N)=O)CCCC2	·	–	–	?	–
Cn1cc(Cl)c(/C(N)=N/OC(=O)c2ccccc2C(F)(F)F)n1	–	91	–	–	50
COc1ccc(CCn2c(=N)c(C(=O)NCC3CCCO3)cc3c(=O)n4ccccc4nc32)cc1OC (configuration not stated)	–	–	?	?	–
Cc1ccc(OCc2cc(C(=O)N3CCN(c4ccccc4)CC3)no2)cc1C	–	59	–	–	41
Cc1ccc(OCc2cc(C(=O)N3CCCC3)no2)cn1	–	74	–	–	44
Cc1ccc(NC(=O)c2cc([N+](=O)[O-])ccc2N2CCOCC2)cc1S(=O)(=O)N1CCOCC1	–	–	?	?	–
O=c1c2c3c(sc2nc2n1CCC2)CCCC3	–	–	?	–	–
COC(=O)c1cc(NC(C)=O)ccc1N1CCOCC1	–	–	–	–	–
COc1cccc(NC(=O)C2CCCN(S(=O)(=O)c3cccc4nsnc34)C2)c1 (configuration not stated)	–	–	–	·	–
O=C(Nc1ccc2nc(C3CC3)n(Cc3ccccc3)c(=O)c2c1)C1CC1	–	31.4	–	–	22.6
Cc1ccccc1NC(=O)NCCN1C(=O)C2C3C=CC(C3)C2C1=O (configuration not stated)	?	–	?	–	–
COc1cccc(OCc2cc(C(=O)N3CCN(C(C)=O)CC3)no2)c1	–	103.6	?	–	59.6
O=C(NNC(=S)Nc1ccccc1)c1cccs1	–	47	–	–	38
COc1ccc(-c2nnc(-c3ccc(OCC(C)C)cc3)o2)cc1	–	–	–	–	–
N#Cc1cccnc1Nc1ccc(Cl)cc1	–	–	–	–	–
CCCOc1ccc(C(=O)NNC(=S)NC(=O)c2cc(-c3ccccc3)nc3ccccc23)cc1	–	–	–	–	–
Cc1ccc(C(=O)NCCNC(=O)COc2ccc(Cl)cc2)cn1	–	–	?	–	–
O=C(NCCCCNC(=O)c1cccnc1Cl)c1cccnc1Cl	–	–	?	?	–
O=C(O)c1cccc([N+](=O)[O-])c1C(=O)Nc1nc2ccccc2s1	·	–	–	–	–
CCOC(=O)C1=C(C)NC(SCC(=O)O)=C(C#N)C1c1ccco1 (configuration not stated)	–	–	–	–	–
SMILES	NS1 function inh	Shiga toxin inh	Pf growth 96h	Pf growth 48h	CHX counter
CN(C1CCS(=O)(=O)C1)S(=O)C12CC3CC(CC(C3)C1)C2 (configuration not stated)	–	–	–	–	–
COc1ccc(Cn2c(-c3ccc(C)cc3)c[n+]3ccccc23)cc1	–	–	0.104µM	0.37µM	–
CCCC(=O)Nc1c(-c2ccccc2Cl)c(=O)c2ccccc2n1C	–	–	–	–	–
COc1ccccc1NC(=S)NC(NC(=O)CC(C)C)C(Cl)(Cl)Cl (configuration not stated)	–	–	?	15µM	–
O=C1c2ccccc2C(=O)c2ccccc21	·	·	15.1µM	?	·
C=C(C)Cn1c(-c2ccc(OC)cc2)nc2ccccc21	–	–	–	–	–
Cc1cc2c(C)nc(-c3ccccc3)nc2o1	–	106.7	–	–	39.1
C=C1Cn2c(nnc2-c2ccc(Cl)cc2)S1	–	–	–	·	–
O=C(O)/C=C/c1ccccc1Oc1ccc(Cl)cc1Cl	·	–	–	?	–
CCN1CCN(Cc2nc3ccc([N+](=O)[O-])cc3c(=O)n2-c2ccc(OC)cc2OC)CC1	–	–	–	·	–
O=C(Nc1ccccc1)Nc1nccs1	–	45	–	–	38

Bioassay records: PubChem, National Center for Advancing Translational Sciences (NCATS)
